This note sets out measurements from PubChem BioAssay AID602399 (Sanford-Burnham Center for Chemical Genomics, 2012).

Out of some 360,000 compounds screened, about 2,800 (0.78%) were called active. This excerpt belongs to a sample that is enriched for actives. Values without a mark were called inactive. Rule as the data show it: active = inhibition above about 26%; inactive = the rest.

The assay has as its system Nicotinate-nucleotide adenylyltransferase NadD (Staphylococcus aureus N315). The experiment in a line: inhibitors of S. aureus NadD, primary screen, biochemical, colorimetric, uHTS (AID 602399). The note with it: purified NadD enzyme, colorimetric absorbance read-out; at 20 µM; active compounds read high.
As for `CS(=O)(=O)N(CC(=O)N1CCCCCC1)c1cccc(Cl)c1Cl`, the inhibition is -9.97%.

With `O=S(=O)(c1ccc(-c2ccccc2)cc1)N1CCCC1`, the inhibition was -5.08%.

As for `COc1cccc(OCc2cc(/C=N/NC(=O)c3nc(Cl)c(Cl)c(N)c3Cl)ccc2OC)c1`, the inhibition is 45.5% (active).

In the case of `CCNc1nc(N)nc(Oc2ccc(OCC)nn2)n1`, the inhibition is -1.59%.

Consider `Cc1ccc2cccc(O)c2[n+]1[O-]`, for which the inhibition was -2.68%.

Turning to `Cc1ccc(C(=O)Nc2c(C#N)c(C)c(C)n2Cc2ccccc2)cc1`, the inhibition is -7.87%.

For `CC(=O)NC1(c2cccc(F)c2)CCN(CC(=O)NC(C)C)CC1`, the inhibition is -2.5%.

In the case of `O=C(O)CCCCCCCCc1cn(CN2C(=O)c3ccccc3C2=O)nn1`, the inhibition was 1.47%.

Regarding `CC1=NN(C(=O)CCc2ccccc2O)C(O)(C(F)(F)F)C1` (stereo not given), the inhibition was 17.6%.

`COc1cc(Cl)c(C)cc1NC(=O)[C@@H]1CCCN1C(=O)c1cccs1`: the inhibition was -0.625%.

Take `CC1CCN(C(=O)Cn2cc(C(=O)c3ccco3)c3ccccc32)CC1`: the inhibition is 3.46%.

Regarding `COCCN(C(=O)C(C)N1C(=O)c2ccccc2C1=O)c1c(N)n(CC(C)C)c(=O)[nH]c1=O` (stereo not given), the inhibition was 0.415%.

In the case of `O=C(COc1ccc([N+](=O)[O-])cc1)Nc1ccc(N2CCCC2)cc1`, the inhibition is 42.4% (active).

Regarding `OC(c1ccc(F)cc1)c1ncc(-c2cccc(C(F)(F)F)c2)[nH]1` (stereo not given), the inhibition is 0.456%.

Take `Cc1ccc(C(=O)N/C(=C\c2cn(C)c3ccccc23)C(=O)N2CCN(C)CC2)cc1`: the inhibition was -3.04%.

For the compound `Cn1cncc1C#Cc1c(-c2ccsc2)sc2ccccc12`, the inhibition is 30% (active).

`CC(C)c1c(C(=O)N/N=C/c2ccccc2C(=O)O)nnn1-c1nonc1N`: the inhibition was -2.34%.

Regarding `COC(=O)c1sccc1NC(=O)CC1C(=O)NCCN1C(=O)Nc1ccc(F)cc1F` (stereo not given), the inhibition was -5.08%.

In the case of `Cc1cc(C)c2nc(-c3cccnc3)cc(C(=O)Nc3ccc(S(=O)(=O)Nc4onc(C)c4C)cc3)c2c1`, the inhibition is 42.3% (active).

As for `CCC(C)OC(=O)C(C)Oc1ccc(-c2ccccc2)cc1` (stereo not given), the inhibition is 2.06%.

As for `O=C(Nc1nnc(-c2ccccc2)o1)c1cc(-c2cccs2)nc2ccccc12`, the inhibition was 40.6% (active).

`CCOc1ccc(NC(=O)CCNC(=O)c2ccc(Br)cc2)cc1`: the inhibition is -10.7%.

As to `CC(=O)Nc1ccc(S(=O)(=O)NC2(C(F)(F)F)C(=O)NC(C)=C2C#N)cc1` (stereo not given), the inhibition was -2.54%.

With `COc1ccc(Cl)cc1C(=O)NNC(=S)NC(=O)/C=C/c1ccco1`, the inhibition is 41.2% (active).

For the compound `Cc1cc(=O)[nH]c(SCc2ccc(Cl)cc2)n1`, the inhibition was -4.15%.

With `CSc1nsc(SC)c1NC(=O)OC1CCCCC1`, the inhibition was -1.66%.

As to `COc1cc(Cl)cc(C2NC(=O)NC(C)=C2C(=O)NCc2ccccc2)c1O` (stereo not given), the inhibition was -2.49%.

Turning to `Oc1oc(-c2ccccc2Br)nc1/C=N/c1ccccn1`, the inhibition was -8.02%.

For the compound `CCOC(=O)C1=C(C)Nc2sc(C(=O)c3ccc(Br)cc3)c(N)c2C1c1ccc(C(=O)OC)cc1` (stereo not given), the inhibition was 33.6% (active).

For the compound `CC(C)C(c1nnnn1C1CCCC1)N1CCN(c2ccccc2F)CC1` (stereo not given), the inhibition is -3.03%.

Take `CCN(CC)Cc1c(C(=O)N/N=C/c2cccc(OCc3ccc(F)cc3)c2)nnn1-c1nonc1N`: the inhibition is 13.1%.

For `Oc1ccccc1C1=NN(c2ccccc2)C(c2ccccc2)C1` (stereo not given), the inhibition is -11.2%.

Take `COc1ccc(/C(=N\O)c2nccc3cc(OC)c(OC)cc23)cc1OC`: the inhibition was -0.658%.

`O=C(Nc1ccc(C(=O)O)cc1)/C(=C\c1ccccc1)NC(=O)c1ccc(Br)cc1`: the inhibition is -2.9%.

Turning to `CCOc1ccc(CCN2C(=S)N([C@@H](CC(C)C)CN3CCC[C@@H]3CN3C(=S)NC[C@@H]3Cc3ccc(O)cc3)C[C@@H]2Cc2ccc(O)cc2)cc1`, the inhibition is 35% (active).

For the compound `CN(C)/C=C(\C#N)C(=O)c1cccnc1Oc1cccc(F)c1`, the inhibition was -0.906%.

As for `CCOc1cc(/C=C/C(=O)OCC(=O)NCCN2C(=O)CSC2=O)ccc1OCC(C)C`, the inhibition is 0.893%.

Regarding `NNC(=O)c1cccc(COCC(F)(F)C(F)F)c1`, the inhibition was 10.9%.

As for `C=CCN1C(=O)C(Cc2ccc(OCC)cc2)SC1=Nc1ccc(C(=O)O)cc1` (stereo not given), the inhibition was -1.51%.

On to `CCN(C(=O)CN1CCN(Cc2ccccc2)CC1)c1c(N)n(Cc2ccccc2)c(=O)[nH]c1=O`, for which the inhibition was -5.19%.

In the case of `O=C(CC1C(=O)NCCN1CC(c1ccccc1)c1ccccc1)NCCc1cn[nH]c1` (stereo not given), the inhibition is 7.62%.

Consider `CCOc1ccc(C(=O)NC2CCN(C(=O)Nc3ccccc3OC)CC2)cc1`, for which the inhibition is 2.23%.

In the case of `CCOC(=O)/C=c1\s/c(=C\c2ccc(C#N)cc2)c(=O)n1CC(=O)Nc1cccc(C)c1C`, the inhibition is 32.6% (active).

For the compound `NS(=O)(=O)c1ccc(NC(=O)COC(=O)CCc2c[nH]c3ccccc23)cc1`, the inhibition was -1.06%.

As for `CCC1CCc2c(sc(NC(C)=O)c2C#N)C1` (stereo not given), the inhibition is 1.07%.

Regarding `CON(C)S(=O)(=O)c1ccc2c(c1)NC(=O)C1CCCN21` (stereo not given), the inhibition is 10.3%.

On to `C[C@H]1COC(=O)[C@H](CC(=O)OC(C)(C)C)C/C=C\C[C@@H](CC(=O)N[C@H](CO)Cc2ccccc2)C(=O)N1`, for which the inhibition was -1.24%.

In the case of `CCCNC(=O)C1CC(=O)N(c2ccc(OCc3ccccc3)cc2)C1` (stereo not given), the inhibition was 0.155%.

Regarding `Cc1cc(C(=O)CSc2nc(N)cc(=O)[nH]2)c(C)n1-c1cccc(F)c1`, the inhibition was 23.5%.

With `Cc1cc(O)c(C(=O)/C=C/c2c(F)c(F)c(F)c(F)c2F)c(=O)o1`, the inhibition was 30% (active).

Consider `CN(CC(=O)N1CCN(c2ccccc2)CC1)S(=O)(=O)c1cccs1`, for which the inhibition is -2.17%.

Take `CCOC(=O)c1ccc(NC(=O)c2c(N)n(C)c(=O)[nH]c2=O)cc1`: the inhibition was -3.34%.

Turning to `O=[N+]([O-])c1cc(Cl)cc(/C=N/NC(=S)Nc2cc(S(=O)(=O)N3CCOCC3)ccc2Cl)c1O`, the inhibition is 47.9% (active).

With `COc1ccc(OC)c(/C=N/NC(=O)CSc2nnc(C)n2-c2ccccc2)c1`, the inhibition was 4.2%.

In the case of `C/C=C/C=C/C(=O)O`, the inhibition is 2.73%.

Consider `O=S(=O)(c1ccc(Cl)cc1)N1CCCN(c2ccc(C(F)(F)F)cn2)CC1`, for which the inhibition is -6.85%.

`O=C1CSC(=S)N1/N=C/c1ccc(O)c([N+](=O)[O-])c1`: the inhibition was 5.51%.

Consider `CCc1ccc(OCC(=O)NCC(c2ccc(Cl)cc2)N2CCCCC2)cc1` (stereo not given), for which the inhibition was -9.2%.

In the case of `CCN(CC)C(=O)c1sc2nc(-c3ccccc3)ccc2c1N`, the inhibition was 29.7% (active).

For `CC/C(=N\NC(=O)c1ccccc1Cl)c1ccc(Br)s1`, the inhibition is -6.6%.

As for `Cc1c(C(=O)OCC(=O)N(CCC#N)c2ccccc2)oc2c1ccc1ccccc12`, the inhibition was -4.25%.

Regarding `COc1cccc2sc(NNC(=O)c3nc4ccccc4s3)nc12`, the inhibition is 36.6% (active).

For `O=C(COc1ccc([N+](=O)[O-])cc1)Nc1cccc(C(=O)Nc2ccccc2C(=O)O)c1`, the inhibition was -2.45%.

Consider `O=C(COC(=O)c1ccc(Oc2ccccc2)cc1)Nc1nnc(-c2ccccc2)o1`, for which the inhibition was 47.6% (active).

Consider `Cc1nn(C)c(C)c1Sc1ccccc1N`, for which the inhibition was -4.87%.

On to `CN(C)c1nc(N)nc(Cn2nnc(-c3ccc(C(F)(F)F)cc3)n2)n1`, for which the inhibition was -3.29%.

With `COCCNC(=O)Cn1cc2c(n1)CCCCC2`, the inhibition was 4.24%.

`O=C(COC(=O)c1cc(S(=O)(=O)N2CCOCC2)ccc1F)NC1CC1`: the inhibition was -7.35%.

`COc1ccc(NC(=O)/C(C#N)=C\c2cc(OC)c(OCc3ccc(C(=O)O)cc3)cc2Br)cc1`: the inhibition was 30.5% (active).

Take `Cc1ccc(Cn2c(C)nc3c(c2=O)c2nc4ccccc4nc2n3Cc2ccco2)cc1`: the inhibition is 49% (active).

As to `CN(C)c1ccc(/C=N/NC(=O)c2ccc(Cn3cc(Br)cn3)o2)cc1`, the inhibition is 4.66%.

Regarding `COc1ccc(N=Nc2ccc(O)c(P(=O)(c3ccccc3)c3ccccc3)c2)cc1`, the inhibition is 30.9% (active).

For `O=C1NC[C@H](Cc2ccc(O)cc2)N(C[C@H]2CCCN2C[C@H](Cc2ccccc2)N2C[C@H](Cc3ccccc3)N(CCc3ccccc3)C(=O)C2=O)C1=O`, the inhibition is 24%.

As for `O=[N+]([O-])c1ccc(Oc2ccc(F)cc2Br)c2ccncc12`, the inhibition is 4.81%.

On to `O=S(=O)(NN=C1CCCCCCC1)c1ccc(Br)cc1`, for which the inhibition is -0.0867%.

As to `Nc1nonc1-n1nnc(C(=O)N/N=C/c2cc(Br)ccc2O)c1CSC1=NCCS1`, the inhibition is 37.3% (active).

Consider `Cc1cccc(NC(=O)c2sc3nc4c(c(-c5ccco5)c3c2N)CCC4)c1`, for which the inhibition was 44.6% (active).

Regarding `C=CC(=O)Nc1ccc(Nc2ccnc(Nc3ccc(N4CCN(C)CC4)cc3)n2)cc1`, the inhibition is 42.6% (active).

Take `Cc1ccc(C(=O)N/N=C\c2cc(Br)c(Br)o2)cn1`: the inhibition was -3.68%.

Regarding `O=C(OCc1nnc(-c2ccccc2)o1)c1cc(=O)[nH]c2ccccc12`, the inhibition is -0.542%.

As to `CCn1c(SCC(=O)Nc2ccc(C)cc2)nc2nc3c(cc2c1=O)CCCC3`, the inhibition is 8.14%.

Turning to `CC(=O)Nc1ccc(SCC(=O)Nc2ccccc2Oc2ccccc2)cc1`, the inhibition was -2.74%.

Consider `Cc1ccc(C(=O)N/C(=C/c2ccc(-c3cccc([N+](=O)[O-])c3)o2)C(=O)NCCCN(C)C)cc1`, for which the inhibition is -9.94%.

Turning to `COc1cccc(CNC(C)C(=O)Nc2ccc(S(=O)(=O)N3CCCC3)cc2)c1` (stereo not given), the inhibition is 0.261%.

As for `O=C(Nc1ccc(S(=O)(=O)Nc2nccs2)cc1)c1cc(-c2ccncc2)nc2ccccc12`, the inhibition is 52.3% (active).
